Among the test systems are HCT-15 colon; HT29 colon; SNB-75 CNS; SNB-19 CNS; U251 CNS; PC-3 prostate; SK-MEL-5 melanoma; UACC-62 melanoma; LOX IMVI melanoma; SK-MEL-28 melanoma; SK-MEL-2 melanoma; EKVX NSCLC; SN12C renal; UO-31 renal; TK-10 renal; ACHN renal; CAKI-1 renal; A498 renal; CCRF-CEM leukemia; MOLT-4 leukemia.
Common to all, as to test: NCI-60 one-dose screen, 48 h (100 = growth as untreated, 0 = no growth, -100 = all killed)
What all share (details): 10 µM unless noted

SMILES strings stand for the structures. About 83,000 compounds went through this panel and 20% of them were active in at least one assay; those are over-represented in the sample as a whole.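 Cell lines were cultured in 96-well plates, exposed to a single compound concentration, and assessed for percent growth 48 hours later.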 A number with no mark means an inactive call. The source made the active and inactive calls. The calls were made as follows: active = growth percent below 10; inactive = the rest.

Regarding `O=C1/C(=C/c2ccc(Cl)cc2)COc2ccc(O)c(O)c21`, the growth with HCT-15 colon is -1.01% (active); in the assay on HT29 colon, 15.5%; in the assay on SNB-75 CNS, 18.2%; with SNB-19 CNS, 24.9%; in the assay on U251 CNS it was -57% (active); in the assay with PC-3 prostate it was -6% (active). For the same compound, the growth was 56% with SK-MEL-5 melanoma; 4.2% (active) in the assay with UACC-62 melanoma; -84.8% (active) in the assay on LOX IMVI melanoma; 60.2% in the assay on SK-MEL-28 melanoma; 69.9% in the assay on SK-MEL-2 melanoma; 51.7% in the assay on EKVX NSCLC. The growth in the assay on SN12C renal is -51.5% (active); in the assay on UO-31 renal it was -98.5% (active); in the assay with TK-10 renal, 16.7%; in the assay with ACHN renal it was -66.3% (active); in the assay with CAKI-1 renal, -13.8% (active); in the assay with A498 renal it was 114%. The values for the growth with CCRF-CEM leukemia and in the assay with MOLT-4 leukemia were 4.29% (active) and 3.43% (active), respectively.

As for `O=C1/C(=C/c2ccc(F)cc2)COc2ccc(O)cc21`, the growth in the assay with HCT-15 colon was 60.7%; in the assay on HT29 colon, 48.7%; in the assay on SNB-75 CNS it was 83.7%; with SNB-19 CNS, 90.4%; in the assay on U251 CNS it was 60.8%; with PC-3 prostate it was 89.2%. For the same compound, the growth was 98.5% in the assay on SK-MEL-5 melanoma; 85.2% in the assay with UACC-62 melanoma; 22.5% in the assay on LOX IMVI melanoma; 103% with SK-MEL-28 melanoma; 114% with SK-MEL-2 melanoma; 101% in the assay on EKVX NSCLC. Also, the growth in the assay with SN12C renal was 78.4%; in the assay on UO-31 renal it was 64.5%; in the assay with TK-10 renal, 100%; with ACHN renal it was 87.7%; in the assay on CAKI-1 renal, 75.8%; in the assay with A498 renal, 111%. For the same compound, the growth with CCRF-CEM leukemia is 5.18% (active); with MOLT-4 leukemia, 51.7%.

With `C=C(C)[C@@H]1CC[C@]2(C(=O)O)CC[C@]3(C)[C@H](CC[C@@H]4[C@@]5(C)C[C@@H](Cc6cn(CCO[C@@H]7O[C@H](COC(C)=O)[C@H](OC(C)=O)[C@H](OC(C)=O)[C@H]7OC(C)=O)nn6)[C@H](O)C(C)(C)[C@@H]5CC[C@]43C)[C@@H]12`, the growth is 70.1% in the assay with HCT-15 colon; 77.9% in the assay with HT29 colon; 66.5% in the assay with SNB-75 CNS; 64.5% in the assay with SNB-19 CNS; 57.4% in the assay on U251 CNS; 54.9% in the assay with PC-3 prostate. The growth in the assay with SK-MEL-5 melanoma is 53.5%; in the assay on UACC-62 melanoma, 63.7%; with LOX IMVI melanoma, 45.2%; in the assay on SK-MEL-28 melanoma, 76.5%; in the assay with SK-MEL-2 melanoma, 67.2%; in the assay on EKVX NSCLC, 72%. Also, the growth in the assay on SN12C renal was 70.3%; in the assay on UO-31 renal it was 81.6%; with TK-10 renal it was 79.3%; in the assay on ACHN renal, 86%; in the assay with CAKI-1 renal, 73.2%; with A498 renal it was 70.3%. Also, the growth in the assay with CCRF-CEM leukemia is 69.2%; in the assay on MOLT-4 leukemia it was 50.6%.

`CC(C)N1CN2C(=S)NC3C2N(C1)C(=S)N3C` (stereo not given): the growth in the assay on HCT-15 colon was 105%; in the assay on HT29 colon, 92.4%; in the assay with SNB-75 CNS, 85.5%; in the assay on SNB-19 CNS it was 100%; in the assay with U251 CNS it was 101%; in the assay with PC-3 prostate, 98%. Also, the growth is 97.9% in the assay on SK-MEL-5 melanoma; 96.6% in the assay on UACC-62 melanoma; 98.9% in the assay on LOX IMVI melanoma; 114% in the assay with SK-MEL-28 melanoma; 93.4% with SK-MEL-2 melanoma; 103% with EKVX NSCLC. Besides, the growth is 97.6% in the assay on SN12C renal; 95.9% with UO-31 renal; 97.2% in the assay with TK-10 renal; 117% in the assay on ACHN renal; 92.6% with CAKI-1 renal; 102% with A498 renal. Further, the figures for the growth with CCRF-CEM leukemia and in the assay on MOLT-4 leukemia were 94.8% and 104%, respectively.

Regarding `COc1ccc(OC)c(-c2c(C#N)c(-c3cccs3)nc3c2c(-c2ccccc2)nn3-c2ccccc2)c1`, the growth in the assay on HCT-15 colon was 104%; in the assay on HT29 colon, 97.4%; in the assay on SNB-75 CNS it was 89%; in the assay with SNB-19 CNS it was 96.6%; with U251 CNS, 100%; in the assay on PC-3 prostate, 93.5%. Besides, the growth in the assay on SK-MEL-5 melanoma was 102%; with UACC-62 melanoma, 90.2%; in the assay with LOX IMVI melanoma, 104%; with SK-MEL-28 melanoma, 107%; with SK-MEL-2 melanoma it was 107%; in the assay on EKVX NSCLC, 99.7%. Also, the growth was 99.3% in the assay with SN12C renal; 97.1% in the assay with UO-31 renal; 108% in the assay on TK-10 renal; 102% in the assay with ACHN renal; 91.9% in the assay on CAKI-1 renal; 103% with A498 renal. The growth in the assay on CCRF-CEM leukemia was 99.7%; with MOLT-4 leukemia it was 99.4%.

With `CCCCCCC1(C)NCCO1` (stereo not given), the growth with HCT-15 colon was 103%; in the assay on HT29 colon, 106%; with SNB-75 CNS, 97%; in the assay on SNB-19 CNS, 94.9%; with U251 CNS, 92.4%; with PC-3 prostate it was 94%. For the same compound, the growth in the assay on SK-MEL-5 melanoma was 112%; in the assay with UACC-62 melanoma it was 86.7%; in the assay with LOX IMVI melanoma it was 103%; with SK-MEL-28 melanoma, 110%; in the assay with SK-MEL-2 melanoma it was 109%; in the assay on EKVX NSCLC it was 112%. The growth is 103% in the assay on SN12C renal; 83.7% with UO-31 renal; 111% in the assay with TK-10 renal; 103% in the assay on ACHN renal; 92.9% in the assay with CAKI-1 renal; 96.1% in the assay with A498 renal. In addition, the growth is 90.2% in the assay on CCRF-CEM leukemia and 104% in the assay on MOLT-4 leukemia.

Turning to `CCCCN[C@H]1CC[C@@]2(C)[C@@H](CC[C@@]3(C)[C@H]2[C@H](O)C[C@H]2/C(=C(\CCC=C(C)C)C(=O)OC)[C@@H](OC(C)=O)C[C@@]23C)[C@@H]1C`, the growth with HCT-15 colon is 98.8%; in the assay on HT29 colon it was 95.7%; in the assay with SNB-75 CNS, 82.9%; in the assay on SNB-19 CNS, 104%; with U251 CNS it was 98.2%; with PC-3 prostate it was 95.2%. For the same compound, the growth in the assay with SK-MEL-5 melanoma was 93.7%; in the assay on UACC-62 melanoma it was 95.5%; in the assay with LOX IMVI melanoma, 97.9%; in the assay with SK-MEL-28 melanoma it was 93.4%; with SK-MEL-2 melanoma it was 106%; in the assay with EKVX NSCLC, 96.9%. In addition, the growth is 94.6% with SN12C renal; 81.5% in the assay on UO-31 renal; 97.4% with TK-10 renal; 91.7% with ACHN renal; 90.6% with CAKI-1 renal; 97.7% with A498 renal. Moreover, the growth with CCRF-CEM leukemia was 41.3%; with MOLT-4 leukemia, 10.6%.

(Values after PubChem BioAssay (NCI).)
